Bioassay records from PubChem.
Tau FP inhib = inhibitors of human tau fibril formation | AID 1468 | actives 0.39% (n = 280,000) | Potency, µM (top dose mostly 57.7 µM), without a hit: at the top dose activity, negative = inhibition, most hits filed as inhibitors | K18 P301L tau heparin fibrillization, Alexa594 FP, 6 h | P10636; further: potency means the concentration at half of the fitted maximal effect; nearly all actives have a fitted effect of over 55% in size
Target sequence (P10636 561-689 P618L limits assumed): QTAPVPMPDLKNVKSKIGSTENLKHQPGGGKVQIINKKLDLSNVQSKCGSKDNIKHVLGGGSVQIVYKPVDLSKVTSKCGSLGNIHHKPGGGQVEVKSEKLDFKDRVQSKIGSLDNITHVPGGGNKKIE
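Read-out: fluorescence polarization of Alexa 594-labeled tau (0.24 uM), 555 nm excitation, 632 nm emission. Mixtures held 15 uM unlabeled K18 P301L, compound and 20 uM heparin, pH 7 acetate buffer, incubated 6 hr at 37 C.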
Tau fluor cs = counter-screen for tau fibril formation inhibitors; tau K18 P301L Alexa594 fluorescence, heparin fibrillization; Potency, µM (top dose mostly 57.7 µM), for inactives: at the highest dose activity change, negative = decrease; actives 0.93% (n = 280,000); AID 1463; further: potency means the concentration at half of the fitted maximal effect; nearly all actives have a fitted effect of over 55% in size
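Human tau K18 P301L (15 uM unlabeled, 0.24 uM Alexa 594-labeled) in 100 mM sodium acetate pH 7 with 20 uM heparin, 6 hr at 37 C. ThT 30 uM added, 1 hr ambient; Alexa 594 FP and total fluorescence read at 555/632 nm.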
Tau ThT inhib = tau fibrillization inhibition (ThT binding); P10636; recombinant tau K18 P301L (four-repeat tau fragment), heparin-induced fibrillization, ThT fluorescence; Potency, µM (series often up to 57.4 µM), without a hit: top-dose activity, negative = inhibition, actives largely listed as inhibitors; actives 2.1% (n = 270,000); further: potency means the concentration at half of the fitted maximal effect; nearly all actives have a fitted effect of over 55% in size
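Heparin-induced fibrillization of the P301L-mutant K18 repeat-domain fragment of human tau was followed by ThT binding in quantitative high-throughput format.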
Coupling enz = inhibits coupling enzyme system, counter-screen for aldolase hits. activity change, negative = inhibition, % at 58.2 µM, hits read low. actives 0.67% (n = 290,000). coupling enzyme system counterscreen, AmpLite Red fluorescence; in the data active means activity change below about -30%
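Fluorescence at 525 nm excitation and 598 nm emission measured inhibition of the coupled detection system without aldolase. Compounds (at 57.5 uM final) were preincubated 10 min at room temperature with coupling enzyme reagent before a 20 min substrate/AmpLite Red step.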
JMJD2E inh = inhibitors of human JMJD2E histone demethylase; B2RXH2; JMJD2E catalytic domain, FDH-coupled NADH fluorescence (FDH is formaldehyde dehydrogenase); Potency, µM (highest dose often 57.1 µM), without a hit: at the top dose activity change, negative = inhibition, usual class: inhibitors; actives 1.6% (n = 230,000); AID 2147; active means well fitted inhibition curve with a large enough effect, not every such curve was filed as active; inconclusive means small, poorly fitted or top-dose-only effect, or another doubt; inactive means no such curve, though single readings can be large or run the other way;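 further: potency means the concentration at half of the fitted maximal effect; 0% = wells with enzyme and -100% = buffer wells without enzyme; nearly all actives have a fitted effect of over 50% in size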
Target sequence (B2RXH2 1-337 limits assumed): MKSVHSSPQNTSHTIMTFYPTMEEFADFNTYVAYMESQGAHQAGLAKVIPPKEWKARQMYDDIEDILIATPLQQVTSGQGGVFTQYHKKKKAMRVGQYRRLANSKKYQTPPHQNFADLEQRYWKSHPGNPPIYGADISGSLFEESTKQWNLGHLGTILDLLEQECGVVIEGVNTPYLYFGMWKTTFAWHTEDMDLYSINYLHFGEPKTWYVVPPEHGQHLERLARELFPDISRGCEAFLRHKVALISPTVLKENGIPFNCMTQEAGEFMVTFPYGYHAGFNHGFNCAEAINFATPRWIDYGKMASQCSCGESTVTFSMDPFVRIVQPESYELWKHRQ
Starred values were filed as active, the others as inactive; ? = inconclusive; / = no result given; ! = not active in a repeat; [ ] = remark or other dose. A selection: hits, their analogues and other compounds. The true share with any hit is near 3%. Unless noted, the call rests on the fitted dose curve; in most records, active means well fitted curve in the direction sought with a large enough effect; inconclusive means small, poorly fitted or top-dose-only effect, or another doubt; inactive means no such curve, though single readings can be large; an effect the other way counts as inactive or inconclusive. Unless noted, on the % scale 0 is the no-effect control and ±100 the full control effect.

SMILES	Tau FP inhib	Tau fluor cs	Tau ThT inhib	Coupling enz	JMJD2E inh
Cn1cc(-c2cc3n(n2)CCC(=O)N3CC(=O)NCc2ccc(Cl)cc2)c2ccccc21	11%	-19%	-4%	/	/
Cc1[nH]nc(Nc2ccc(C(C)C)cc2)c1[N+](=O)[O-]	-1%	?	13µM*	2	10%
CCc1nc2ccc(C(=O)NCCc3ccc(OC)c(OC)c3)cc2nc1CC	-7%	-16%	?	0	/
CCOC(=O)C[N+](C)(C)CCOC1CC2CCC1(C)C2(C)C (stereo unspecified)	2%	-5%	-10%	1	18µM*
CC(=O)C1=C(C)NC(SCC(=O)c2ccc(F)cc2)=C(C#N)C1c1ccco1 (stereo unspecified)	-5%	?	16µM*	-1	-24%
CN(C)/C=C1\NC(=S)N(c2ccccc2)C1=O	-3%	0%	-13%	3	-3%
CN1c2ccccc2N(C)C1(C)c1ccccc1	1%	8%	4%	-1	7%
CCOC(=O)C1=C(CSc2nc3c(cc2C#N)CN(C)CC3)OC(N)=C(C#N)C1c1ccccc1 (stereo unspecified)	-15%	?	28µM*	-3	?
Cc1cccc(NC(=O)c2ccc(N3CCOCC3)c([N+](=O)[O-])c2)n1	-4%	-4%	?	-18	4%
O=C(/C=C/c1ccccc1)/C=C/c1ccccc1	?	-20%	7.9µM*	-1	-4%
O=C(O)c1cc(-c2ccco2)nc2ccc(Br)cc12	?	?	16µM*!	3	?
c1ccc(-c2ccccc2OCCOCCN2CCOCC2)cc1	/	/	/	-51*	/
COc1ccccc1/C=C/C=C1N=C(/C=C/c2ccc(Cl)cc2)OC/1=O	-4%	-10%	13µM*	6	?
CC/C=C\C/C=C\C/C=C\CCCCCCCCCCCC(=O)O	-3%	4%	?	6	-4%
CCn1c(/C=C/N(C(C)=O)c2ccccc2)[n+](CC)c2ccc(Cl)cc21	9%	-1%	-3%	5	3%
C[C@@H]1COC(=O)O1	/	/	/	0	/
O=C(/C=C/c1ccc(O)c(O)c1)c1ccc(O)cc1O	/	/	/	0	/
NCCNCCN	/	/	/	-44*	/
CC(C)(C)OC(=O)N1CCC(c2c(C(=O)Nc3ccc4c(c3)OCO4)cnn2-c2ccc(F)cc2F)CC1	7%	?	?	/	/
CC(C)(C)C1=CC(=O)C(N2CCOCC2)=CC1=O	18%	-11%	?	-58*	-17%
NC(=O)N/N=C\c1cc(Br)ccc1O	6%	-3%	-6%	-3	?
CN(C)Cc1cc(O)c(CN(C)C)cc1O	?	?	7.1µM*	-32*	?
CC[n+]1c(C)n(C)c2cc(S(=O)(=O)N(C)C)ccc21	-3%	-8%	-9%	0	10µM*
CCOC(=O)c1sc2cc([N+](=O)[O-])cc(SCC(=O)OC)c2c1N	-9%	?	7.1µM*	3	-21%
COc1cc(/C=C2/S/C(=N/S(=O)(=O)c3ccccc3)NC2=O)c([N+](=O)[O-])cc1OC	?	?	16µM*	14	4%
O=C(N/N=C/c1c[nH]c2ccccc12)c1cc(-c2ccc(-c3ccccc3)cc2)n[nH]1	5%	13µM*[quencher]	?	1	?
CCCN(Cc1cccs1)C(=O)Nc1cc(C)ccc1OC	-3%	-12%	-9%	/	/
NS(=O)(=O)c1ccc(N=C2C(=O)Nc3ccccc32)cc1	?	-14%	?	-4	-3%
CC(=O)c1ccc(NC(=O)Nc2cccc(Cl)c2)cc1	20µM*	14µM*[quencher]	?	0	0%
